Reference: PubChem BioAssay (Tox21)
Records with an inconclusive call do not appear. Activity calls are given as the source filed them. The call rests on the fitted dose curve; in most records, active means well fitted cell-killing curve with a large enough effect in the repeat runs; inconclusive means weak or mixed curves, or effect the other way; inactive means flat fitted curve, though single readings scatter.
On the % scale 0 is the no-effect control and ±100 the full control effect; potency means the concentration at half of the fitted maximal effect.

Experiment: qHTS RealTime-Glo MT Cell Viability Assay in HEK293 cells - 24 hour (AID 1224886); further: nearly all actives have a fitted effect of over 50% in size; on activity change, negative = cytotoxicity: top concentration of the series differs between compounds
Details: RealTime-Glo luminescence; series mostly up to 76.8 µM; activity change, negative = cytotoxicity: at the top concentration
Excerpt: National Center for Advancing Translational Sciences [NCATS]
NIH Chemical Genomics Center [NCGC]
U.S. Environmental Protection Agency [EPA]
National Institutes of Environmental Health Sciences [NIEHS]
National Toxicology Program [NTP]
U.S. Food and Drug Administration [FDA]
Measure of cell viability is critical in the cell-base assay. Analysis of cell viability is necessary for the characterization of cell responses to cytotoxic drugs and environmental stress. A RealTime-Glo MT Cell Viability Assay to monitor cell viability in real time of continues cell culture during 40 hours of compound treatment was used to screen Tox21 10K library compounds in Hek293 cells. The RealTime-Glo MT Cell Viability Assay is a nonlytic, homogeneous, bioluminescent method to measure cell viability in real time using a simple, plate-based method. The assay involves adding NanoLuc luciferase and a cell-permeant prosubstrate to cells in culture. Viable cells reduce the proprietary prosubstrate to generate a substrate for NanoLuc luciferase. This substrate diffuses from cells into the surrounding culture medium, where it is rapidly used by the NanoLuc Enzyme to produce a luminescent signal. The signal correlates with the number of viable cells, making the assay well suited for cytotoxicity studies.
Tox21 Assay Protocol Summary:
The mixture of Hek293 cell suspension and reagents were dispensed at 600cells/6 ul/well in 1536-well tissue culture treated black solid bottom plates using a Multidrop dispenser. After the assay plates were incubated at a 37 C/5% CO2 incubator for 5 hours, 23 nL of compounds dissolved in DMSO, positive and negative controls was transferred to the assay plate by a pintool work station. The plates were incubated at 37 C for 40 hours. The luminescence intensity were measured at 0h, 8h, 16h, 24h, 32h and 40h time points using ViewLux plate reader during compound treatment.
With CC(C)(c1cc(Br)c(O)c(Br)c1)c1cc(Br)c(O)c(Br)c1 the Potency was “inactive”. In the case of CCCC(O)C(O)CO (stereo not given), the “activity change, negative = cytotoxicity” value is reported as -0.855% (inactive). With Cc1cn[nH]c1 the “activity change, negative = cytotoxicity” value was 10.5% [at 35.3 µM] (inactive). In the case of COc1cccc(CCc2ccccc2OCC(CN(C)C)OC(=O)CCC(=O)O)c1 (stereo not given), the “activity change, negative = cytotoxicity” value is reported as -23.5% [at 35.3 µM] (inactive). In the case of CCC(=O)OCCc1ccccc1, the “activity change, negative = cytotoxicity” value is reported as 10.9% (inactive). With Cc1cc(C)c(C=O)c(C)c1 the “activity change, negative = cytotoxicity” value was 12.4% (inactive). With Oc1ccc(-c2ccccc2)c(Cl)c1 the Potency was 24.5 µM (active). In the case of C/C=C/c1ccc(OC)c(OC)c1, the “activity change, negative = cytotoxicity” value is reported as -20.4% (inactive). In the case of O=C1NCN(c2ccccc2)C12CCN(CCCC(c1ccc(F)cc1)c1ccc(F)cc1)CC2, the Potency is reported as 19 µM (active). With C(=C/c1ccccc1)/c1ccccc1 the “activity change, negative = cytotoxicity” value was -19.6% (inactive). In the case of N[C@@H](CSSC[C@H](N)C(=O)O)C(=O)O, the activity change, negative = cytotoxicity is reported as 9.89% [at 0.29 µM] (inactive). With O=C[C@H](O)[C@H](O)[C@H](O)CO the “activity change, negative = cytotoxicity” value was -1.53% (inactive). With C[Si](C)(C)Cl the “activity change, negative = cytotoxicity” value was 5.3% (inactive). With O=C1OC(=O)c2ccc3c4c(ccc1c24)C(=O)OC3=O the “activity change, negative = cytotoxicity” value was -3.93% (inactive). With CCCCCCCCCCCCCc1ccccc1 the “activity change, negative = cytotoxicity” value was -4.9% [at 35.3 µM] (inactive). With CCC(C)C(=O)OC (stereo not given) the “activity change, negative = cytotoxicity” value was 1.18% (inactive). In the case of O=Nc1ccc(NO)cc1, the “activity change, negative = cytotoxicity” value is reported as 23.4% (inactive). With C=CC(=O)OCCOCC(CC)(COCCOC(=O)C=C)COCCOC(=O)C=C the Potency was 16.1 µM (active). In the case of C=CC(=C)CC/C=C(\C)CCC=C(C)C, the activity change, negative = cytotoxicity is reported as -7.54% [at 15.8 µM] (inactive). With CCCCCCOc1cc(C)c(O)c(C)c1C the Potency was 15.7 µM (active). For C=CC(C)(CCC=C(C)C)OC(=O)/C=C/c1ccccc1 (stereo not given), the “activity change, negative = cytotoxicity” value was -6.55% (inactive). With COC(=O)CC(C)CCC=C(C)C (stereo not given) the “activity change, negative = cytotoxicity” value was 9.71% (inactive). For C=CCCCCCCC=C, the “activity change, negative = cytotoxicity” value was 2.29% (inactive). With CCCCCCCCCCCCN(CCO)CCO the Potency was 43.5 µM (active). In the case of CCc1cccc(C)c1, the “activity change, negative = cytotoxicity” value is reported as -1.19% (inactive). With OCCCc1cccnc1 the “activity change, negative = cytotoxicity” value was -2.14% (inactive). With CCCCCCCCCCCCCC[n+]1ccccc1 the Potency was 6.16 µM (active). For CC(C)CCOCCC(C)C, the “activity change, negative = cytotoxicity” value was 8.41% (inactive). For N#CSCSc1nc2ccccc2s1, the Potency was 15.5 µM (active). With CN(C)CCN1CCOCC1 the “activity change, negative = cytotoxicity” value was 2.52% (inactive). For O=S(O)O, the activity change, negative = cytotoxicity was 11.2% [at 15.8 µM] (inactive). For CCc1ccc(O)c(C(C)(C)C)c1, the “activity change, negative = cytotoxicity” value was -13.8% (inactive). In the case of CC(C)=CCCC(C)CCOC(=O)C(C)C (stereo not given), the “activity change, negative = cytotoxicity” value is reported as 6.6% (inactive). In the case of CN1[C@@H]2CC[C@@H]1CC(OC(=O)C(CO)c1ccccc1)C2 (stereo not given in full), the “activity change, negative = cytotoxicity” value is reported as -3.11% [at 35.3 µM] (inactive). With O=S(=O)(O)CCCN1CCOCC1 the “activity change, negative = cytotoxicity” value was 13.6% (inactive). For Cc1cc2c(C(C)C)c(O)c(O)c(C=O)c2c(O)c1-c1c(C)cc2c(C(C)C)c(O)c(O)c(C=O)c2c1O, the Potency was 10.7 µM (active). With CCc1cccc(CC)c1NC(=O)C(=O)O the “activity change, negative = cytotoxicity” value was 9.5% (inactive). With O=c1cccc[nH]1 the “activity change, negative = cytotoxicity” value was 9.85% (inactive). For Cc1cncc(C)c1, the “activity change, negative = cytotoxicity” value was 0.268% (inactive). For O=S(=O)(O)c1cc(S(=O)(=O)O)c2ccc3c(S(=O)(=O)O)cc(S(=O)(=O)O)c4ccc1c2c43, the activity change, negative = cytotoxicity was 1.56% [at 15.8 µM] (inactive).
